Experimental data from PubChem BioAssay (NCI).
About 83,000 compounds went through this panel and 20% of them were active in at least one assay; those are over-represented in the sample as a whole.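 Note: values are percent growth. 100 is the growth of untreated cells, values between 100 and 0 indicate rising inhibition; between -100 and 0 indicates cell death.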 Values without a mark were called inactive. Active and inactive are the calls of the source. The calls were made as follows: active = growth percent below 10; inactive = the rest.

System: HL-60(TB) leukemia
Assay: NCI-60 one-dose screen, 48 h (100 = growth as untreated, 0 = no growth, -100 = all killed)
Conditions: 10 µM unless noted

Row | SMILES | growth
1 | O=C1NC(=O)C(=Cc2cn(Cc3ccccn3)c3ccccc23)C(=O)N1 | 101%
2 | O=c1ccc(=O)n(-c2nc(-c3ccc([N+](=O)[O-])cc3)cs2)[nH]1 | 89%
3 | N#Cc1ncc(Br)c(NC2CCCCCC2)n1 | 111%
4 | O=C(O)CCCN1C(=O)CSC1=S | 103%
5 | COc1ccc(NC(=O)Nc2ccc(OCCCCCC(=O)NO)cc2)cc1 | 97.6%
6 | O=c1[nH]c(=O)[nH]c(=S)[nH]1 | 102%
7 | O=C(NCCCNc1nccc(-n2ccc3cccnc32)n1)c1c(F)cccc1F | 102%
8 | COc1ccc(-c2ccc(-c3ccc(C(=N)N)cn3)o2)cc1Cl | -59.5% (active)
9 | CS(=O)/C(C#N)=C\C=C\c1cccc(Cl)c1 (stereo not given) | -1.97% (active)
10 | CO/C=C/C(=O)c1cc2cnc3c(=N)cc(NC(=O)C(C)C)c([nH]1)c23 | -0.789% (active)
11 | CCCCCCC(=O)Nc1ncc(Cc2ccc(C)cc2)s1 | -18.2% (active)
12 | CCCCCCCCCCCCCC | 87%
13 | N#Cc1c(-c2ccc(F)cc2)cc(-c2cccc(Cl)c2)[nH]c1=O | 84.9%
14 | O/N=C1\c2ccccc2-c2ccc(Br)cc21 | 109%
15 | C=CC[n+]1c(/C=C/C=C2\N(C)c3ccccc3C2(C)C)sc2ccc(OC)cc21 | -21% (active)
16 | O=C1NC(=O)[C@@H](c2cn3c4c(cccc24)CCC3)[C@@H]1c1c[nH]c2ccccc12 | -21% (active)
17 | O=C(Nc1ccc(OCc2nnc(-c3ccccc3)o2)c(F)c1)Nc1ccc(Cl)c(C(F)(F)F)c1 | -19.7% (active)
18 | O=C(CCCl)OCCOc1ccccc1 | 101%
19 | O=c1[nH]cc(Nc2cc(Cl)c3nonc3c2[N+](=O)[O-])c(=O)[nH]1 | 75.8%
20 | O=[N+]([O-])c1ccc(N=Nc2c(O)c(N=Nc3cc([N+](=O)[O-])cc([N+](=O)[O-])c3O)cc(N=Nc3cc(S(=O)(=O)O)cc4cc(S(=O)(=O)O)cc(O)c34)c2O)cc1 | 87.2%
21 | CCCCc1n(Cc2ccc3ccccc3n2)cc[n+]1Cc1ccc2ccccc2n1 | -44.7% (active)
22 | [O-]/[N+](=C\c1ccccc1)CC1(O)CCCCC1 | 98.5%
23 | O=[N+]([O-])c1ccc(CO)cc1 | 96.7%
24 | COc1cc(-c2cc(/C=C3\C(=O)Nc4ccccc43)[nH]n2)cc(OC)c1OC | -12.1% (active)
25 | O=C(CCc1nnc(Cn2cncn2)o1)c1nc2ccccc2[nH]1 | 108%
